Rows were chosen to be rich in hits. Some 19% of all compounds tested hit in one or more screens of this group.
HT1080-NT tox: qHTS for induction of synthetic lethality in tumor cells producing 2HG: qHTS for the HT-1080-NT fibrosarcoma cell line. AID 686970, 2013. HT-1080-NT fibrosarcoma viability, CellTiter-Glo ATP luminescence, 48 h. 360,000 tested, 1.6% active. Potency, µM (top dose mostly 46.1 µM), hits mostly cytotoxic;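 further: NT is the 2HG producing partner of a matched IDH1 knockdown line; nearly all actives have a fitted effect of over 55% in size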
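Viability by CellTiter-Glo luminescence after 48 h compound exposure at 37C of HT-1080-NT cells (750/well, RPMI, 5% FBS). % activity scaled between DMSO wells and medium-only wells, then curve-fitted and categorized by curve class.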
ELG1 DNA repair: qHTS screen for small molecules that inhibit ELG1-dependent DNA repair in human embryonic kidney (HEK293T) cells expressing luciferase-tagged ELG1 | AID 504467, 2011 | Potency, µM (titrated, usually from 46.1 µM), actives largely listed as inhibitors | HEK293T ELG1-luciferase reporter, luminescence, 16 h; DNA damage induced by 5-fluorouridine | 330,000 tested, 2.3% active; further: nearly all actives have a fitted effect of over 55% in size
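HEK293T cells expressing luciferase-tagged ELG1 (2,000/well) received 5-Fluorouridine plus compound or DMSO for 16 hr at 37 °C. Luciferase was read by ONE-Glo luminescence after 30 min at room temperature.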
HT1080 IDH1KD tx: qHTS for induction of synthetic lethality in tumor cells producing 2HG: qHTS for the HT-1080-IDH1KD cell line; 360,000 tested, 2% active; AID 686971, 2013; HT-1080 IDH1 knockdown viability, ATP luminescence, 48 h; Potency, µM (top dose mostly 46.1 µM), most hits filed as cytotoxic
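In this qHTS, HT-1080 cells depleted of IDH1 are exposed for 48 h at 37 °C to compound titrations. Toxicity is scored from CellTiter-Glo luminescence, with DMSO as full viability and medium alone as none.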
TDP1 cell CPT: qHTS for Inhibitors of human tyrosyl-DNA phosphodiesterase 1 (TDP1): qHTS in cells in presence of CPT; chicken DT40 Tdp1-/-;hTDP1 cells + 20 nM CPT, ATP luminescence, 48 h; 420,000 tested, 12% active; Potency, µM (top dose mostly 46.2 µM), hits mostly inhibitors; further: nearly all actives have a fitted effect of over 55% in size
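Cell growth measured by CellTiter-Glo luminescence after a minimum 48 h, 37 C compound exposure with 20 nM CPT in Tdp1-knockout DT40 cells stably expressing hTDP1, seeded 400/well; qHTS titration format.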
TDP1 cell noCPT: qHTS for Inhibitors of human tyrosyl-DNA phosphodiesterase 1 (TDP1): qHTS in cells in absence of CPT. 420,000 tested, 15% active. DT40 Tdp1-/- hTDP1 cells, no CPT, ATP luminescence, 48 h. Potency, µM (series often up to 46.2 µM), actives largely listed as inhibitors. AID 686978, 2013; further: nearly all actives have a fitted effect of over 55% in size
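Camptothecin absent (DMSO only). Human TDP1-complemented DT40 knockout cells, 400 cells/well, 37 °C for minimum 48 hr; ATP measured via CellTiter-Glo, 30 min dark incubation, luminescence.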
IL1B secr inh: qHTS for Inhibitors of Inflammasome Signaling: IL-1-beta AlphaLISA Primary Screen. AID 743279, 2014. 360,000 tested, 4.7% active. activity change, % at 57.5 µM. THP-1 LPS/ATP IL-1B secretion, AlphaLISA, 16 h; active compounds read low; in the data active means activity change below about -50%; inconclusive means mostly about -30% to -49%
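THP-1 cells pretreated 1 hr with compounds (up to 57.5 uM final), then stimulated with LPS (250 ng/mL final) plus ATP (1.25 mM final); secreted IL-1B measured by AlphaLISA after 16 hr, decreased signal indicating inhibition.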
A number is an active result; – = inactive; ? = inconclusive; · = no result given; ! = not confirmed by another sample. Unless noted, the call rests on the fitted dose curve; in most records, active means well fitted curve in the direction sought with a large enough effect; inconclusive means small, poorly fitted or top-dose-only effect, or another doubt; inactive means no such curve, though single readings can be large; an effect the other way counts as inactive or inconclusive.

SMILES | HT1080-NT tox | ELG1 DNA repair | HT1080 IDH1KD tx | TDP1 cell CPT | TDP1 cell noCPT | IL1B secr inh
CC(C)(C)OC(=O)N1CCC(c2c(C(=O)N3CCN(C(=O)c4ccco4)CC3)cnn2-c2ccccc2Cl)CC1 | · | · | · | – | ? | ·
O=C(Cn1nc(Cl)nc1Cl)c1ccc2c(c1)OCCO2 | – | – | – | 5.17µM | 13µM | ?
Cc1ccc(S(=O)(=O)CCC(=O)Nc2nnc(-c3cccs3)o2)cc1 | – | – | – | ? | 16µM | -61
CC(C)(C)N=Cc1c(O)ccc2oc3c(c12)CCCC3 | ? | ? | – | – | – | –
Cn1nc(-c2ccc(Cl)cc2)c2cc(C(=O)N3CCCC3)sc21 | – | ? | – | 18µM | 23µM | –
Cc1ccc(CNC(=O)C2CCN(S(=O)(=O)c3ccc4c(c3)oc(=O)n4C)CC2)cc1 | · | · | · | – | – | ·
CC(C)(C)c1ccc(S(=O)(=O)NNC(=O)C2CCN(Cc3cccc(F)c3)CC2)cc1 | – | – | – | – | – | -54.2
CCCC(CCC)C(=O)NC1CC(=O)N(c2ccc3c(c2)OCCO3)C1 (stereo not drawn) | · | · | · | – | – | ·
O=C(NNc1cc(C(F)(F)F)nc2ccccc12)Nc1cccc(Cl)c1 | ? | ? | 21µM | ? | 16µM | -89
CC(C)CN(C(=O)COC(=O)Cc1cccc2ccccc12)c1c(N)n(Cc2ccccc2)c(=O)[nH]c1=O | – | – | – | – | – | –
COc1ccc(/C=C/c2cc(C(F)(F)F)[nH]c(=O)n2)cc1OC | – | – | – | – | – | -96
COc1cccc(NC(=O)CSc2ccc3nnc(-c4ccccn4)n3n2)c1 | – | – | – | – | – | –
CC(=O)NC1=NN(C(C)=O)C(c2ccc(C)cc2)S1 (stereo not drawn) | – | ? | – | – | – | –
CCOc1ccccc1Nc1nnc(SCC(=O)N(C)C2CCS(=O)(=O)C2)s1 (stereo not drawn) | – | – | – | – | ? | -61
Cc1cc(C)n(-c2nc(SCC(=O)NCC3CCCO3)c3c4c(sc3n2)CCCC4)n1 (stereo not drawn) | · | – | · | · | · | ·
COc1ccc(/C(C)=N/OC/C(O)=C(\C#N)c2nc3ccccc3[nH]2)c(OC)c1 | – | – | – | – | – | –
FC(F)(F)c1cc(-c2ccccc2)nc(N2CCCCCC2)n1 | – | – | – | – | – | –
NC(=O)c1ccccc1NC(=O)C1CCCN(c2ncnc3onc(-c4ccc(F)cc4)c23)C1 (stereo not drawn) | · | · | · | 13µM | 15µM | ·
C[C@@H]1CN([C@@H](C)CO)C(=O)c2cc(C#CCN(C)C)cnc2O[C@H]1CN(C)Cc1ccc2c(c1)OCO2 | – | · | – | – | – | –
O=C(CSc1ccc2ccccc2c1)NCCc1ccc(O)c(O)c1 | – | – | ? | 16µM | 23µM | -53
COc1cccc(Cn2c(=O)c(-c3cccs3)nc3cnc(N4CCNCC4)nc32)c1 | · | · | · | ? | 18µM | ·
O=C(N/N=C/c1cc([N+](=O)[O-])ccc1O)c1ccc(COc2ccc3c(c2)CCC3)o1 | ? | 6.51µM | ? | 2.59µM | 3.26µM | –
Cc1cccc(N2CCN(C(C(=O)NCc3ccccc3)c3ccco3)CC2)c1C (stereo not drawn) | ? | · | ? | ? | ? | –
Cc1ccc(Cl)cc1N1CCN(C(=O)C2CCC(=O)N(C3CCCCCC3)C2)CC1 (stereo not drawn) | – | – | ? | 6.5µM | 2.9µM | –
Cc1cc(C)n(CC(O)CN2c3ccccc3Sc3ccccc32)n1 (stereo not drawn) | – | ? | – | ? | ? | –
SMILES | HT1080-NT tox | ELG1 DNA repair | HT1080 IDH1KD tx | TDP1 cell CPT | TDP1 cell noCPT | IL1B secr inh
CCC(C)(C)C1CCc2[nH]nc(C(=O)NC3CCCCC3)c2C1 (stereo not drawn) | – | ? | – | 12µM | ? | –
Cc1ccc(S(=O)(=O)Cc2ccc(C(=O)NCCc3ccc(Cl)cc3)o2)cc1 | · | · | · | 16µM | 29µM | ·
COc1ccc2cc(C(=O)NCc3ccc4c(c3)CCN4C(=O)c3ccc(C)cc3)[nH]c2c1 | · | · | · | 13µM | ? | ·
COc1ccc(CN2CCNC(=O)C2CC(=O)NCc2cc(C)n(C)n2)c(F)c1 (stereo not drawn) | – | – | – | – | – | –
Cc1nn(C)cc1CN(C)Cc1ccc(OCC(O)CN2CCCCC2)cc1 (stereo not drawn) | – | – | – | – | – | –
COC(=O)c1cc(Cn2nc(C(=O)O)c3ccccc3c2=O)oc1C | – | – | – | – | – | –
CN1CCN(S(=O)(=O)c2cccc(C(=O)N(Cc3ccccc3)c3ccccc3)c2)CC1 | – | · | – | ? | ? | –
O=S(=O)(Nc1cccc(C(F)(F)F)c1)c1ccc(-c2cnc(C3CC3)o2)cc1 | · | · | · | 3.7µM | 2.6µM | ·
COc1ccccc1CN1CC(C(=O)N(Cc2cnn(C)c2)C(C)C)CCC1=O (stereo not drawn) | – | – | – | – | – | –
Cc1ccc(NC(=O)Cn2cc3c(n2)CCCCC3)cc1 | · | · | · | – | – | ·
O=C1/C(=C/c2cccnc2)CC/C1=C\c1cccnc1 | – | ? | – | ? | ? | -87
O=S(=O)(c1ccccc1)N1CCN(c2nc(-c3cccs3)nc3ccccc23)CC1 | · | ? | · | 13µM | ? | ·
COc1cc2c(cc1NC(=O)CSCC(=O)O)oc1ccccc12 | – | – | – | – | – | –
O=C(CSc1nc2ncc(Br)cc2[nH]1)c1ccc([N+](=O)[O-])cc1 | – | – | – | 18.4µM | ? | –
CCO[C@H]1OC(C(=O)NCc2nc3ccccc3[nH]2)=C[C@@H](C2CCCCC2)[C@@H]1CCCO | – | ? | – | 13µM | 15µM | ?
CCOc1ccc(C(=O)NC(=S)Nc2cccnc2)cc1 | – | ? | – | – | – | –
C=CCn1c(SCC2CCCCO2)nc2sc(CC)cc2c1=O (stereo not drawn) | – | ? | – | ? | – | –
